Mac1 fbg inh: inhibitors of human CD11b/CD18 binding to fibrinogen | P05107+P11215 | K562 CD11b/CD18 adhesion to fibrinogen, ATPlite luminescence; Mn2+ added to activate the integrin | inhibition, % at 10 µM | 93,000 tested, 0.54% active | AID 1497;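 active = primary inhibition of 50% or more at 10 µM, then 40% or more on retest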
Target sequence (P05107 whole entry, looked up, other chains not shown): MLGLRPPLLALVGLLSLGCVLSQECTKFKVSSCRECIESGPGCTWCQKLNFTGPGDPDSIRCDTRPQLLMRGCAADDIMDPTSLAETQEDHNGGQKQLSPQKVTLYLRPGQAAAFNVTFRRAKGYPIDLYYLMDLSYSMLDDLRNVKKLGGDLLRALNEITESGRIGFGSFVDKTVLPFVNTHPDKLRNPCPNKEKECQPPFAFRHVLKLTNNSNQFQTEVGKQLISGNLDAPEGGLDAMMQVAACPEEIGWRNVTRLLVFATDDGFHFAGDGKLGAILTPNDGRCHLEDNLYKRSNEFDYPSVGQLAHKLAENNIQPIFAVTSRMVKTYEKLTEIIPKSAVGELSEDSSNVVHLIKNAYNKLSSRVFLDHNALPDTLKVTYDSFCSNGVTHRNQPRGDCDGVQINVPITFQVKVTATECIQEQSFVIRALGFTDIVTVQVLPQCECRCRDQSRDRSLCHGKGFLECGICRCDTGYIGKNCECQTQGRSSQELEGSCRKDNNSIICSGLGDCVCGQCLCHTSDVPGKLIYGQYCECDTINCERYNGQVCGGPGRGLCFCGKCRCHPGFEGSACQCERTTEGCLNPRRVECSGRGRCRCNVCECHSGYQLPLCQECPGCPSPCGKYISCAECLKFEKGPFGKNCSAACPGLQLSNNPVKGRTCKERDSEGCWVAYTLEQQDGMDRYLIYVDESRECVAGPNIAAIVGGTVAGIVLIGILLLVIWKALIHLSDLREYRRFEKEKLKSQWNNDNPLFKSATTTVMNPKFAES
Cav3 T inh: blocks human Cav3.2 T-type calcium channel. O95180. Cav3.2-expressing cells, Fluo-4 calcium fluorescence FDSS; stronger effect = lower value. B-score at 10 µM. 100,000 tested, 4% active. AID 449739;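 active = single-dose well whose peak fluorescence ratio is a statistical outlier from its plate by either plate-standardised score or position-corrected B-score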
E coli RNAP: inhibitors of Escherichia coli RNA polymerase. AID 559. P0A8V2. inhibition, %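 (tested at 10 µM)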. E. coli RNA polymerase, fluorescence transcription assay. 62,000 tested, 0.2% active; in the data active = inhibition above about 20%;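 note: 0% = enzyme without compound and 100% = no enzyme blank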
Pyk2 oligo antag: antagonists of human Pyk2 oligomerization. Q293 cells, Pyk2 FERM NanoBiT luminescence; stronger effect = lower value. z-score (the deposit names both 25 µM and 10 µM). Q14289. 99,000 tested, 0.83% active;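 active = Z-score of -3 or lower, scaled per plate to the spread of control and sample wells; inactive = z-score above -3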;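 note: negative z-score means lost luminescence so less FERM oligomerization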
Mac1 fbg enh: CD11b/CD18-fibrinogen binding enhancement | K562 CD11b/CD18 adhesion to fibrinogen, ATPlite luminescence | activation, % at 10 µM | 93,000 tested, 0.07% active | AID 1499;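 active = 10 µM primary screen giving 50% or more activity, confirmed by 40% or more on retest at that dose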
Numbers without * were called inactive; · = no result given. Sampled rows, rich in hits. Any-hit rate of the full collection: about 4.2%.

SMILES | Mac1 fbg inh | Cav3 T inh | E coli RNAP | Pyk2 oligo antag | Mac1 fbg enh
O=C(O)c1cc(N2C(=O)C3CC=CCC3C2=O)ccc1NCc1cccnc1 (configuration not stated) | -17 | · | · | 0.4 | -8
CN(c1cccc(NC(=O)CN(c2ccc(C34CC5CC(CC(C5)C3)C4)cc2)S(C)(=O)=O)c1)S(C)(=O)=O | -5 | -2.4 | · | -0.9 | 10
c1ccc(-c2nnc(-c3ccccn3)nn2)nc1 | · | · | 25* | · | ·
Cc1ccc(S(=O)(=O)NC(C)CCc2ccccc2)cc1 (configuration not stated) | 5 | -4.1* | · | -0.71 | 14
Cc1cc2nn(-c3cccc4ccccc34)nc2cc1NC(=O)c1cccs1 | -3 | -4.3* | · | -1.5 | -4
N#Cc1c(NC(=O)CN2CCOCC2)oc(-c2ccccc2)c1-c1ccccc1 | 1 | -3.1 | 10 | -0.21 | 3
COc1cc(OC)c(NC(=O)CS(=O)(=O)Cc2nc(-c3ccc(C)cc3)oc2C)cc1Cl | 4 | -4.9* | 3 | · | 1
CC(/C=N/NC(=O)C(O)c1ccccc1)=C\c1ccccc1 (configuration not stated) | · | -2 | · | 0.14 | ·
Cc1ccc(N=C/C(C(=O)C(F)(F)F)=C(\O)c2ccco2)cc1Cl | 28 | · | · | · | -3
Cc1nn(-c2nc3ccccc3n2Cc2ccccc2)c2c1C(=O)CC(C)(C)C2 | 0 | -5* | 8 | -4* | 5
O=C(Cc1ccccc1)N/N=C/c1cccs1 | -11 | 0.13 | · | 1.4 | 0
COc1cccc(N(C(=O)Cn2nnc(-c3cccs3)n2)C(C(=O)NC(C)C)c2ccc(C)o2)c1 (configuration not stated) | · | -0.082 | · | -3.5* | ·
O=C(c1cccc(C(F)(F)F)c1)N1CCOC12CCN(c1ncc(C(F)(F)F)cc1Cl)CC2 | 48 | -2.1 | · | 1.5 | -8
COCCn1nnnc1C(c1ccc(OC)cc1)N1CCN(c2ccccc2F)CC1 (configuration not stated) | · | -1.1 | 1 | -3.5* | ·
Cc1sc2ncnc(N3CCN(CCOc4ccc(Cl)cc4)CC3)c2c1C | 99* | -0.29 | · | 0.44 | -9
O=C1CN(Cc2ccccc2)C(=NCc2ccco2)S1 | 0 | -0.27 | 4 | 0.42 | 8
COc1ccc(-n2nc(C(=O)c3cccs3)cc(-c3nc4ccccc4[nH]3)c2=N)cc1 | · | · | · | -3.3* | ·
CSc1ccccc1NC(=O)c1ccccc1N(Cc1ccccc1)S(C)(=O)=O | -9 | -4.9 | · | -1.3 | -4
CSC1=C(C#N)C(c2ccc(Cl)cc2)C2=C(CC(C)(C)CC2=O)N1 (configuration not stated) | -13 | -1.4 | 3 | -3.1* | -4
Clc1ccc(Cn2c(-c3cccnc3Cl)nc3ccccc32)c(Cl)c1 | · | -3 | · | 0.09 | ·
O=C(C1=C[C@@H](c2ccc(C(F)(F)F)cc2)C[C@@H](OCc2ccc(CO)cc2)O1)N1CCN(Cc2ccccc2)CC1 | · | -1.1 | · | · | ·
CCc1c(C#N)c(SCc2c(C)noc2C)nc2c1C(=O)CC(C)(C)C2 | · | · | -2 | · | ·
O=C(/C=C/c1c(Cl)cccc1Cl)N1CCN(c2ncccn2)CC1 | 5 | -4.3* | · | 0.28 | -4
CC(=O)c1ccc2c3c(cccc13)C(=O)N(c1c(C)nn(C)c1C)C2=O | 0 | 0.025 | 2 | 1.2 | 1
C/C(=N\NC(=O)C1CC1c1ccccc1)c1cccs1 (configuration not stated) | · | -0.28 | · | -0.13 | ·
SMILES | Mac1 fbg inh | Cav3 T inh | E coli RNAP | Pyk2 oligo antag | Mac1 fbg enh
CCN1CCN(C(=O)c2ccc3c(c2)N(Cc2ccc(F)cc2)C(=O)c2ccccc2S3=O)CC1 (configuration not stated) | · | -7.2* | 8 | · | ·
O=C(Nc1ccc(F)cc1)c1cc(S(=O)(=O)Nc2ccc(F)cc2)cs1 | · | -5.8* | · | -0.12 | ·
COc1ccc([N+](=O)[O-])cc1NC1CCCCC1 | · | -5* | · | 0.52 | ·
CCO[C@@H]1OC(C(=O)NC2CC2)=C[C@H](c2ccc(C(F)(F)F)cc2)[C@H]1CCCO | · | 0.61 | · | · | ·
CCCSC1=C(C#N)C(c2ccc(OC)cc2)C2=C(CC(C)(C)CC2=O)N1 (configuration not stated) | -8 | 0.33 | 1 | -2.4 | -5
O=S(=O)(NCCSc1ccccc1)c1ccc(F)cc1 | 21 | -5.7* | 7 | 2.5 | 1
CCCNC(=O)NC(=O)COC(=O)c1ccc(OC)c(S(=O)(=O)N2CCCc3ccccc32)c1 | -7 | -7.5* | 1 | -2.5 | -1
CC1CCC(C(=O)NC(C(=O)N2CCN(c3ccccn3)CC2)C(C)C)CC1 (configuration not stated) | 5 | · | 0 | -0.3 | -1
Cc1ccc(OCC(=O)Nc2oc(-c3ccccc3)c(-c3ccccc3)c2C#N)cc1 | · | -7.5* | · | -1.3 | ·
COC(=O)c1nn(-c2ccccc2)ccc1=O | -41 | 0.035 | · | 0.15 | 1
Cn1c(Sc2nc3ccccc3n2C)nc2ccccc21 | 7 | -0.42 | 1 | 0.09 | -7
N#Cc1c(N)c(C#N)c(-c2ccc(O)cc2)c2c1CCCC2 | -3 | -5.6* | 3 | -1.9 | -2
Cc1ncc(CC(=O)n2cc(C(=O)c3cc(F)ccc3O)cn2)s1 | · | -3.4* | · | -0.24 | ·
Cc1cccc(C(=O)c2cnc3ccccc3c2-c2ccccc2)c1 | 59* | -2.5 | · | -2.5 | -2
CC(C)CC(=O)n1sc(NC(=O)c2ccccc2)nc1=O | 55* | -0.84 | · | -0.16 | -7
CN(C1=NC(=O)C(CC(=O)Nc2ccc(Br)cc2)S1)c1ccc(O)cc1 (configuration not stated) | 1 | 0.075 | 5 | -1.1 | -1
CC(C)(C)SCCNS(=O)(=O)c1ccc(F)cc1 | 0 | -0.54 | 9 | -0.74 | -2
c1ccc2c(c1)ncn2-c1ncnc2sc3c(c12)CCCC3 | 5 | -1.3 | · | -0.18 | -2
CC(c1cccs1)N(C(=O)Nc1ccccc1)C1CCCCC1 (configuration not stated) | 0 | -2.4 | · | -0.44 | -5
COc1nccnc1NS(=O)(=O)c1ccc(NS(=O)(=O)c2ccc(NC(C)=O)cc2)cc1 | 68* | 0.084 | · | 0.89 | -2
COc1cc2[nH]c3c(Cl)ncnc3c2cc1OC | · | · | · | -0.28 | ·
O=c1c(O)c(-c2cccs2)oc2ccccc12 | -54 | -3.8* | 12 | -1.1 | 3
CCc1nnc(NC(=O)CSc2nnc(-c3cc4ccccc4cc3O)n2CC)s1 | 6 | -1.7 | 2 | -3* | 0
O=S(=O)(c1cccc2nsnc12)N1CCCC1 | · | 0.73 | 3 | 0.41 | ·
CCCCc1nc(NCCNC(=O)c2ccccc2)c(C#N)c2c1CSC(C)(C)C2 | 18 | -4.5* | · | -0.27 | -5
O=C(CSc1nnc(-c2cccs2)n1Cc1ccccc1)NCc1ccc2c(c1)OCO2 | -4 | -4.7* | · | -0.94 | -3
COc1ccc(NC(=O)c2c(C(F)(F)F)nn(C)c2SCc2ccccc2Cl)cc1 | · | 0.037 | · | -1.4 | ·
CCC(C)NC(=O)CC(NS(=O)(=O)c1ccc(Cl)cc1)c1ccco1 (configuration not stated) | -19 | -0.015 | -8 | 0.44 | 0
CCOc1ccc(NS(=O)(=O)c2ccc(NS(=O)(=O)c3ccccc3)cc2)cc1 | -16 | -0.55 | · | -0.58 | -5
